# Source: PubChem BioAssay (National Center for Advancing Translational Sciences (NCATS))
# The list is not random: actives were taken first. Their share in the collection is about 11%.
# hNpr1 antagonist – antagonists of human natriuretic peptide receptor Npr1; HEK293 hNpr1 GloSensor cGMP, ANP-stimulated luminescence; Potency, µM (series often up to 46.3 µM), without a hit: at the highest dose activity change, negative = inhibition, usual class: inhibitors; 1.6% of 76,000 active; AID 1347048; calls by dose curve; further: nearly all actives have a fitted effect of over 60% in size
# Target sequence (P16066 whole entry, looked up): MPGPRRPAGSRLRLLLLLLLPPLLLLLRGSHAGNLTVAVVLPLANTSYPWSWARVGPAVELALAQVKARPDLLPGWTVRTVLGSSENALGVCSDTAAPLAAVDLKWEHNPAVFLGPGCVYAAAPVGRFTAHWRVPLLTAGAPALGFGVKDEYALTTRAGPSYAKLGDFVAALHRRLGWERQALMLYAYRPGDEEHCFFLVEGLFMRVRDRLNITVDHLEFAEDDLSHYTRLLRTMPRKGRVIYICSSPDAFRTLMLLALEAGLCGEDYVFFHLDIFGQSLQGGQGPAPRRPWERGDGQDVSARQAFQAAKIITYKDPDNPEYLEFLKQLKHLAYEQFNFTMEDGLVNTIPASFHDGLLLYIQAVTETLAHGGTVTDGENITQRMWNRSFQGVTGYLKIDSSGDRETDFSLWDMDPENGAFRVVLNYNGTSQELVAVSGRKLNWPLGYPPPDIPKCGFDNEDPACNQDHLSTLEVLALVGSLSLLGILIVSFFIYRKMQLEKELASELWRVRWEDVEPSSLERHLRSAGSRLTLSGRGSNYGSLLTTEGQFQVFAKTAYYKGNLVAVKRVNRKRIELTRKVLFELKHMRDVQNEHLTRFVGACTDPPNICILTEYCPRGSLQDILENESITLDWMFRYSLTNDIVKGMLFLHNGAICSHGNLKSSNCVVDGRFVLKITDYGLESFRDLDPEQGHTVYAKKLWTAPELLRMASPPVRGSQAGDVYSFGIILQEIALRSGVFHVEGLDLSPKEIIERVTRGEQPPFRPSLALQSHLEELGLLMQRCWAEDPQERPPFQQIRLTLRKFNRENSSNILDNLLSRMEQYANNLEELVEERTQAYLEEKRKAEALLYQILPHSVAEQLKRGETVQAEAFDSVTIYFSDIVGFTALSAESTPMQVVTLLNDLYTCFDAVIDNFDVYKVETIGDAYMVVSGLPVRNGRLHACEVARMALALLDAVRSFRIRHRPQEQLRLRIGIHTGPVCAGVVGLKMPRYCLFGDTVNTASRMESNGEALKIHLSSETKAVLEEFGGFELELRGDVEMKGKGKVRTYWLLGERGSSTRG
#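 Compound pre-incubated 30 min at room temperature on GloSensor-loaded HEK293 cells stably carrying hNpr1 and the pGS-40F cGMP biosensor. Stimulation uses hNppA at 0.1 nM final; luminescence is taken at baseline and 20 min post-agonist.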
# HEK cytotox – kills HEK 293 cells. 6.6% of 94,000 active. AID 1345083. Potency, µM (doses to about 115 µM), for inactives: at the highest dose activity change, negative = cytotoxicity, hits mostly inhibitors. HEK 293 viability, ATP luminescence (CellTiter-Glo), 48-72 h; further: nearly all actives have a fitted effect of over 60% in size
#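 HEK 293 cells seeded at 250 cells/well were exposed to compound for 48 or 72 hr at 37 degree Celsius. Viability taken as ATP content by CellTiter-Glo luminescence.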
# 3T3 cytotox – cytotoxic compounds in NIH 3T3 cells | NIH 3T3 viability, CellTiter-Glo ATP luminescence, 48-72 h | Potency, µM (highest dose often 96.7 µM), for inactives: at the highest dose activity change, negative = cytotoxicity, usual class: inhibitors | 4.3% of 94,000 active; further: nearly all actives have a fitted effect of over 55% in size
#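 First NIH 3T3 cells are plated at 400 cells/well; next compound is pinned in; then plates incubate 48 or 72 hr at 37 °C; finally CellTiter-Glo is added and luminescence read after 10 min.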
# FLuc inh – Photinus pyralis luciferase inhibition | Potency, µM (titrated, usually from 115 µM), hits mostly inhibitors | AID 1347043 | P08659 | 2.5% of 76,000 active | purified P. pyralis luciferase, luminescence, biochemical; further: nearly all actives have a fitted effect of over 65% in size
#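 Purified 10nM P. pyralis luciferase with 10uM D-luciferin and 10uM ATP in 50mM Tris acetate pH 7.5, 10mM Mg acetate, 0.01% Tween-20, 0.05% BSA. qHTS titration; luminescence read by CCD imager.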
# * hit, by the source's call; i = inactive; ? = inconclusive; · = no result given; [ ] = remark or other dose. Unless noted, the call rests on the fitted dose curve; in most records, active means well fitted curve in the direction sought with a large enough effect; inconclusive means small, poorly fitted or top-dose-only effect, or another doubt; inactive means no such curve, though single readings can be large; an effect the other way counts as inactive or inconclusive. On the % scale 0 is the no-effect control and ±100 the full control effect; potency means the concentration at half of the fitted maximal effect.
SMILES,hNpr1 antagonist,HEK cytotox,3T3 cytotox,FLuc inh
COC(=O)[C@@H]1Cc2c([nH]c3ccccc23)[C@H]2C[C@@H](N3CCOCC3)C[C@@H](c3ccc(OC(F)(F)F)cc3)N21,2%,?,45µM*,i
O=C1CC(c2ccccc2)N(C(=O)C2CC2)CCCN(C(=O)NCCc2ccccc2)CCN1 (centres undefined),-6%,i,-11%,i
O=C(Nc1ccccc1)N1Cc2[nH]cnc2C[C@H]1c1nc(-c2ccc3ccccc3c2)no1,0%,-3%,-10%,i
COc1cc(OC)cc(C(=O)NC2CCN(c3cc(C(F)(F)F)nc(C)n3)CC2)c1,1%,-19%,?,i
O=C(NCc1c[nH]c2ncccc12)c1cccnc1,1%[70.6 µM],-8%[172 µM],-21%[138 µM],i
COCCC(=O)NCCC1CCN(C(=O)Nc2ccc(C)cc2)CC1,3%,16%,i,?
COCCN1C(=O)c2cccn2CC1CNC(=O)CCc1nc2ccccc2s1 (centres undefined),-3%,-9%,-3%,i
O=C(O)c1ccc(CN2C[C@H](O)C[C@H]2c2nc(-c3ccc4c(c3)OCO4)no2)cc1,-2%[70.6 µM],-1%[172 µM],-14%[174 µM],?
COc1ccccc1-c1ccc(CN2CCCCC2C(=O)NC2CC2)cc1 (centres undefined),·,40µM*,?,·
COc1ccc(Nc2ccnc(N3CCC(N[S+](=O)([O-])c4ccc(C)cc4)CC3)n2)cc1,·,28µM*,25µM*,·
CCOc1ccc(NC(=O)Cn2c(-c3cccc(Cl)c3)nc(C)c(CCO)c2=O)cc1,-11%,?,32µM*,i
COc1ncccc1-c1cccc(COc2ccc3c(cnn3CC[S+](C)(=O)[O-])c2)c1,35µM*,28µM*,?,16µM*
CCCC(C)C(=O)N1CCn2nc(C(=O)Nc3ccccc3)cc2C1 (centres undefined),-23%,35µM*,-18%,i
c1cnn(-c2ccc(-c3nc(C4CCOC4)no3)cc2)c1 (centres undefined),?,?,-23%,16µM*
COC(=O)[C@@H]1Cc2c([nH]c3ccccc23)[C@H]2C[C@@H](NCCNC(C)=O)C[C@@H](c3ccccc3)N21,-4%,?,79µM*,?
O=C(c1ccc2c(c1)OCO2)N1CCC(n2cc(-c3nc(-c4ccccc4)no3)nn2)C1 (centres undefined),13µM*,?,-43%,?
Cc1cc(C)cc(-c2ccc(CN3CCCC3C(=O)N3CCC(Cc4ccccc4)CC3)cc2)c1 (centres undefined),·,20µM*,11µM*,·
C[S+](=O)([O-])CCn1ncc2cc(OCC3CCN(c4ncccn4)CC3)ccc21,?,?,-5%[138 µM],45µM*
COc1ccccc1C(=O)Nc1cccc(-c2nnc3n2CCCC3)c1,3%,-4%,-24%,?
Cc1ccc(C(=O)N2CCCN(c3cc(-c4ccc(Cl)cc4)[nH]n3)CC2)cc1C,-22%,?,35µM*,i
CC(C)CCNC(=O)CCC1CCCN(S(=O)(=O)c2cccc(F)c2)C1 (centres undefined),·,45µM*,?,·
CC(C)(C)C(=O)NCCNC(=O)c1ccc(-c2cncnc2)cc1,·,i,-11%,·
COc1ccc(Nc2cc3c(cn2)CN(CCc2ccccc2)CCN3)cc1,-5%[70.6 µM],32µM*,25µM*,?
CC(=O)Nc1ccc(NC(=O)Cn2ccn3nc4c(c3c2=O)CCCCC4)cc1,3%,35µM*,?,i
CCOC(=O)C1CCN(C(=O)c2cn3cc(-c4cccc(C(F)(F)F)c4)sc3n2)CC1,·,i,-30%,·
O=C(Nc1ccc2c(N3CCOCC3)ncnc2c1)c1ccccc1C(F)(F)F,5%,?,28µM*,i
COc1ccc(-c2noc(CC3CCN(C(=O)C4CC4)CC3)n2)cc1,?,?,?,i
